# Data published in PubChem BioAssay (NCATS).
# Values joined by “and” are separate entries in the source; they are usually repeats but may differ in a detail not shown here. Equal entries are not always repeated. Results filed as inconclusive are left out. More than one record can exist for a structure, and the calls need not agree. Active and inactive are the calls of the source. Unless noted, calls follow the shape of the dose curve; as a rule, active = well fitted curve in either direction with a large enough effect (not every such curve was filed as active); inconclusive = small, poorly fitted or top-dose-only effect, or another doubt; inactive = flat fitted curve, though single readings scatter.
# Tests used:
# [1] = AP1 Signaling Pathway (AID 357); conditions: ME-180 AP-1-bla reporter, EGF-induced, beta-lactamase ratio, 5 h;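 also: ME-180 reporter cells stimulated with EGF at its EC50 level; % is scaled to controls: 0 for no effect and ±100 for the full control effect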
# How it was run: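 Cells are seeded overnight, exposed to compound titrations and an EC50 level of EGF for 5 hours at 37 °C, then loaded with CCF4 dye for 2.5 hours. Beta-lactamase activity under the AP-1 element is read as a blue/green ratio.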
# [2] = target: Cytochrome P450 1A2 (Homo sapiens) (UniProt P05177); assay: p450-cyp1a2 (AID 410; calls by dose curve; also: potency is read from the fitted curve at half-maximal effect;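 as to activity change, negative = inhibition: -100% = full effect of reference inhibitor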); conditions: recombinant CYP1A2, luciferin-ME demethylation, luminescence; series mostly up to 57 µM
# Sequence of Cytochrome P450 1A2 (Homo sapiens) (P05177 whole entry, looked up): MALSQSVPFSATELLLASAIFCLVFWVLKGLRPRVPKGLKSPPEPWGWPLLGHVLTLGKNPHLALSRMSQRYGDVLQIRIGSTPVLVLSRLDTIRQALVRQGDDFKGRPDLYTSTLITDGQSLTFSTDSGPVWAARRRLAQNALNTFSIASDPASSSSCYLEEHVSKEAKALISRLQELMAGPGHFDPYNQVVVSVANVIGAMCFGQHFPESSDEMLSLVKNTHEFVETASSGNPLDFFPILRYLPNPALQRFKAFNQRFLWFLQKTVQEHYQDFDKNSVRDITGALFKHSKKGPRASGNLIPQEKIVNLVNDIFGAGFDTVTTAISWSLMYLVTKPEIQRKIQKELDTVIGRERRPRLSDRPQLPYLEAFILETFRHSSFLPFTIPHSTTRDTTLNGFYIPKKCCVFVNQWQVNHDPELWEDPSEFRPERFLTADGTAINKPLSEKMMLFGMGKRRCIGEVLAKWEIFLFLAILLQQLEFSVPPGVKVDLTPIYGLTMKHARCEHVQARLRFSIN
# How it was run: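 Luminescent readout of luciferin formed from Luciferin-ME by human CYP1A2; data normalized against complete inhibition by 57 uM furafylline. Enzyme 20nM, substrate 100uM at Km, 100mM KPO4 buffer, 60 min reaction at room temperature.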
# [3] = NFAT Signaling Pathway (AID 444); conditions: Jurkat NFAT-bla M1, carbachol, beta-lactamase ratio, 5 h;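 also: carbachol stimulus at about its EC50 of 1 µM final; % is scaled to controls: 0 for no effect and ±100 for the full control effect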
# How it was run: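 Jurkat cells carrying an NFAT-driven β-lactamase reporter and co-transfected muscarinic M1 receptor were treated with compound plus carbachol (1 uM final, an EC50 level) for 5 h at 37 °C. CCF4 loading followed for 1 h at RT; 460/530 nm ratio gave %activity.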
# [4] = Stat Signaling Pathway (AID 446); conditions: ME-180 (cervical carcinoma) SIE beta-lactamase reporter, IL-6 stimulated, 5 h;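 also: ME-180 cervical cancer cells given 40 pM IL-6 alongside compound; SIE-controlled beta-lactamase reporter measured as 460/530 nm FRET emission ratio; % is scaled to controls: 0 for no effect and ±100 for the full control effect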
# How it was run: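 IL-6/STAT signaling read in ME-180 cells via an SIE beta-lactamase reporter. Stimulus was 40 pM IL-6 (its AC50) for 5 hrs, so both activation and inhibition register.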
# [5] = target: Glucocorticoid receptor (Homo sapiens) (UniProt P04150); assay: GR-GFP Redistribution (AID 450;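 active = compounds whose dose series gives a full or clear partial fitted curve of increased nuclear translocation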; also: potency is read from the fitted curve at half-maximal effect); conditions: U2OS GR-GFP nuclear translocation, laser cytometry, 2 h
# Sequence of Glucocorticoid receptor (Homo sapiens) (P04150 whole entry, looked up): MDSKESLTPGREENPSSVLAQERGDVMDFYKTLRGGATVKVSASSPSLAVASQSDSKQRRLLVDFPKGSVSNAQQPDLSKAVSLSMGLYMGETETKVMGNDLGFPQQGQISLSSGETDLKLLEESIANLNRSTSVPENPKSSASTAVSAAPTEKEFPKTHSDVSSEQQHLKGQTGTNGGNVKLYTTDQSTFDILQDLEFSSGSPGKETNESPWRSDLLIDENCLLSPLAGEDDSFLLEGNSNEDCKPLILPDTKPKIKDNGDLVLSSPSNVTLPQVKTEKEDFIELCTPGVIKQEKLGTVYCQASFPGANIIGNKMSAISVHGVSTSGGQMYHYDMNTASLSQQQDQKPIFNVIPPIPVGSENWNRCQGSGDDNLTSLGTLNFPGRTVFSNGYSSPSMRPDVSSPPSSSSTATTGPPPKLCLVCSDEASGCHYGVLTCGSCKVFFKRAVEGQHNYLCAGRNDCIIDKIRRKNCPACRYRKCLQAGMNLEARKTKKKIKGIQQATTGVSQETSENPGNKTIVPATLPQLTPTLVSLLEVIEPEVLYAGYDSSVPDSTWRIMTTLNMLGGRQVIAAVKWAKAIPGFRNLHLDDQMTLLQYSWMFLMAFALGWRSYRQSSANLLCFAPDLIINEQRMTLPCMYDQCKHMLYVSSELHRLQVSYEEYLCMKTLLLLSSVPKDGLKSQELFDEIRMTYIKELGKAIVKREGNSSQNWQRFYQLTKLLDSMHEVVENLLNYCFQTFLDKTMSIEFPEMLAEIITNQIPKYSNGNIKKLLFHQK
# [6] = target: Mitogen-activated protein kinase 10 (Mus musculus) (UniProt Q61831); assay: JNK3 AlphaScreen Assay (AID 530); conditions: JNK3 lysate, c-Jun phosphorylation; series mostly up to 57.1 µM;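 also: kinase came from lysate of stimulated human HepG2 cells; signal reports phosphorylation of biotinylated GST-cJun 1-79 at Ser73 with 10 µM ATP; % is scaled to controls: 0 for no effect and ±100 for the full control effect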
# How it was run: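 Inhibitors reduce antibody binding to phosphorylated biotin-cJun, lowering AlphaScreen luminescence. Lysates from HepG2 cells pre-activated by IL-1beta plus TNF-alpha supplied JNK3; compounds were titrated.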
# [7] = target: 3',5'-cyclic-AMP phosphodiesterase 4B (Homo sapiens) (UniProt Q07343); assay: qHTS Assay for Inhibitors of PDE-IV (AID 607; active = well fitted activation curve with a large enough effect in the main read-out, with a control signal flat, not every such curve was filed as active; also: potency is read from the fitted curve at half-maximal effect); conditions: HEK293 ACTOne CNG channel cells, membrane potential fluorescence; series mostly up to 22.9 µM
# Sequence of 3',5'-cyclic-AMP phosphodiesterase 4B (Homo sapiens) (Q07343 whole entry, looked up): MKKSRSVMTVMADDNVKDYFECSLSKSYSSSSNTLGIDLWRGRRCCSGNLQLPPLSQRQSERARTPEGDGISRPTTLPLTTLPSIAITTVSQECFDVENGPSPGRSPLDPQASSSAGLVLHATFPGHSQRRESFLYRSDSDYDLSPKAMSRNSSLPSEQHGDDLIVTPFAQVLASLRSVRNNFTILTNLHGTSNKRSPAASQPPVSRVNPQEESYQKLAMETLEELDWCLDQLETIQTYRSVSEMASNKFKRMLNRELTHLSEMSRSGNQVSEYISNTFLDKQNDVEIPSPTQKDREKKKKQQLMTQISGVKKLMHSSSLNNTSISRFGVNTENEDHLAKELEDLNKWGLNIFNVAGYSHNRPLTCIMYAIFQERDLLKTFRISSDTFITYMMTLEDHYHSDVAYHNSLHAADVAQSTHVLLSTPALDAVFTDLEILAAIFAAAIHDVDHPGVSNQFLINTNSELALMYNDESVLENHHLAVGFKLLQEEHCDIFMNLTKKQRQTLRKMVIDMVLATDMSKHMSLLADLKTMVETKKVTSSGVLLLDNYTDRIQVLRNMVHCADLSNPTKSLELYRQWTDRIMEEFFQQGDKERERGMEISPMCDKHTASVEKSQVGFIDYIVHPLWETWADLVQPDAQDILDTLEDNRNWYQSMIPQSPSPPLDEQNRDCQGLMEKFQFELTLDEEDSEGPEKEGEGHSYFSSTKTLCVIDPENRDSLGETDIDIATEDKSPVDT
# How it was run: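 Live HEK293 cells with a modified cyclic nucleotide-gated (CNG) channel report intracellular cAMP via membrane-potential dye fluorescence (ex 535/em 590 nm). Endogenous PDE-IV was targeted. Compounds were tested at up to 22.9 uM final; RO 20-1724 100 uM served as control.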
Structure (SMILES),"activity change, negative = inhibition ([1]; at 38 µM (top of the series))",Potency [2],"activity change, negative = inhibition ([3]; at 38 µM (top of the series))","activity, negative = inhibition ([4]; at 38 µM (top of the series))",Potency [5],outcome [6],Potency [7],"activity change, negative = inhibition ([1]; at 17.2 µM (top of the series))","activity change, negative = inhibition ([3]; at 17.2 µM (top of the series))","activity, negative = inhibition ([4]; at 17.2 µM (top of the series))"
NCCc1c[nH]c2ccccc12,-5.53% (inactive),3.16 µM (active),-3.55% (inactive),-11.1% (inactive),> 46 µM (inactive),inactive,inactive,,,
CC1=NN=C(c2ccc(N)cc2)c2cc3c(cc2C1)OCO3,-19.4% (inactive),31.6 µM (active),7.54% (inactive),,> 46 µM (inactive),inactive,inactive,,,
CNCCc1c[nH]c2ccc(O)cc12,7.75% (inactive),inactive,12.8% (inactive),-2.52% (inactive),> 46 µM (inactive),inactive,inactive,,,
CC(C)Oc1cccnc1N(C)C1CCN(Cc2ccccc2)CC1,2.27% (inactive),inactive,,,> 46 µM (inactive),inactive,inactive,,,
CC(=O)OCC1=C(C(=O)O)N2C(=O)[C@@H](N)[C@@H]2SC1,,inactive,,,> 20.6 µM (inactive),inactive,inactive,2.29% (inactive),-6.12% (inactive),-1.03% (inactive)
COc1ccc(C(=O)c2c(C)n(CCN3CCOCC3)c3cc(I)ccc23)cc1,,15.8 µM (active),,,> 46 µM (inactive),,,,,
CC[C@@]1(O)C(=O)OCc2c1cc1n(c2=O)Cc2cc3ccccc3nc2-1,-97.5% (active),7.94 µM (active) and 2.51 µM (active) and 1.58 µM (active),-97% (active),42.7% (active),> 46 µM (inactive) and > 20.6 µM (inactive),inactive,inactive,-111% (active),-85.5% (active),-95.6% (active)
C#CCOC(=O)C1=CCCN(C)C1,16.6% (inactive),,44.2% [activator] (active),14.7% (inactive),> 46 µM (inactive),inactive,0.398 µM (active),,,
CCCCc1ccc(C(=O)O)nc1,-6.7% (inactive),31.6 µM (active) and inactive,6.08% (inactive),9.55% (inactive),> 46 µM (inactive) and > 20.6 µM (inactive),inactive,inactive,-4.11% (inactive),-0.081% (inactive),6.81% (inactive)
c1ccc(CCCN2CCN(CCOC(c3ccccc3)c3ccccc3)CC2)cc1,-23% (inactive),,-82.7% (active),-17.9% (inactive),> 46 µM (inactive),inactive,inactive,,,
